Measured values reported in PubChem BioAssay (NCATS).
Results filed as inconclusive are left out. The source made the active and inactive calls. Unless noted, the call rests on the fitted dose curve; in most records, active means well fitted curve in the direction sought with a large enough effect; inconclusive means small, poorly fitted or top-dose-only effect, or another doubt; inactive means no such curve, though single readings can be large; an effect the other way counts as inactive or inconclusive.

Columns and labels:
[1] = target: Peroxisome proliferator-activated receptor gamma (Homo sapiens) (UniProt P37231); test: qHTS assay for small molecule agonists of peroxisome proliferator-activated receptor gamma signaling (AID 588536; active means well fitted curve in the direction sought with a large enough effect in the signal ratio, with a control signal flat, not every such curve was filed as active; the % refers to the signal ratio;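 further: 0% = DMSO basal wells and 100% = rosiglitazone at 2 µM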)
Sequence of Peroxisome proliferator-activated receptor gamma (Homo sapiens) (P37231 whole entry, looked up): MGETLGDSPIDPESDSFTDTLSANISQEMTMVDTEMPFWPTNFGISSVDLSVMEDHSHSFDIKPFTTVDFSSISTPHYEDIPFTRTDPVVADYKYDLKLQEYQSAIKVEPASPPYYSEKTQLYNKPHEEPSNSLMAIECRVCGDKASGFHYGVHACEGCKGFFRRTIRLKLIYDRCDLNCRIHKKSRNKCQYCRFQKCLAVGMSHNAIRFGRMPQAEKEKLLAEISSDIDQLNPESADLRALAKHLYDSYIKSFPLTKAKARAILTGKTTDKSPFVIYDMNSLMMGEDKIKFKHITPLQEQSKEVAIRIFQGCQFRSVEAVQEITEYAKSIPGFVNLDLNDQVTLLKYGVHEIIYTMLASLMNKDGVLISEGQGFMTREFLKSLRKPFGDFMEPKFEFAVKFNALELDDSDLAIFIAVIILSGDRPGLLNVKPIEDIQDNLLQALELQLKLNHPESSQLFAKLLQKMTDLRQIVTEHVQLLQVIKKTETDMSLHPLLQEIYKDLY
How it was run: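 PPAR-gamma-UAS-bla HEK293 cells in medium with 1% charcoal/dextran-treated FBS were exposed to compounds for 16 h at 37 C. Beta-lactamase activity was read with CCF4 substrate (405 nm excitation, 460/530 nm emission).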

[2] = qHTS assay for small molecule agonists of retinoid X receptor alpha signaling (AID 588544; calls by dose curve;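 on activation: 0% = DMSO basal wells and 100% = reference agonist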); settings: HEK293T RXRa-UAS-bla, beta-lactamase reporter, 18 h; 530 nm emission
[3] = target: Retinoic acid receptor RXR-alpha (Homo sapiens) (UniProt P19793); test: as above
Sequence of Retinoic acid receptor RXR-alpha (Homo sapiens) (P19793 whole entry, looked up): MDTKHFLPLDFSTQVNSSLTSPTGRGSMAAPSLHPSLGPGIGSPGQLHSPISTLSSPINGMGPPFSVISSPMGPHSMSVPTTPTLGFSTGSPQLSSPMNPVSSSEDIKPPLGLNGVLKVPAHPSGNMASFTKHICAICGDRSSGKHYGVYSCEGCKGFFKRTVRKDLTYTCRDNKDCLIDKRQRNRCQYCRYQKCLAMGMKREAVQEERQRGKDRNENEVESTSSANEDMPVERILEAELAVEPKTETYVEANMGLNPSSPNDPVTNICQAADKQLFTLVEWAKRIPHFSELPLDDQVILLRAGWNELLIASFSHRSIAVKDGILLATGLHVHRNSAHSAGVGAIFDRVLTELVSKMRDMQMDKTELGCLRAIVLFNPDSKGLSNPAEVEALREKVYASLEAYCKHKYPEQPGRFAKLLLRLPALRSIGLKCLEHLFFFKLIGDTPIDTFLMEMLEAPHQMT

[4] = target: Thyroid hormone receptor beta (Homo sapiens) (UniProt P10828); test: qHTS assay for small molecule agonists of thyroid hormone receptor beta signaling (AID 588545; calls by dose curve;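 further: 0% = DMSO only and 100% = 10 nM T3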)
Sequence of Thyroid hormone receptor beta (Homo sapiens) (P10828 whole entry, looked up): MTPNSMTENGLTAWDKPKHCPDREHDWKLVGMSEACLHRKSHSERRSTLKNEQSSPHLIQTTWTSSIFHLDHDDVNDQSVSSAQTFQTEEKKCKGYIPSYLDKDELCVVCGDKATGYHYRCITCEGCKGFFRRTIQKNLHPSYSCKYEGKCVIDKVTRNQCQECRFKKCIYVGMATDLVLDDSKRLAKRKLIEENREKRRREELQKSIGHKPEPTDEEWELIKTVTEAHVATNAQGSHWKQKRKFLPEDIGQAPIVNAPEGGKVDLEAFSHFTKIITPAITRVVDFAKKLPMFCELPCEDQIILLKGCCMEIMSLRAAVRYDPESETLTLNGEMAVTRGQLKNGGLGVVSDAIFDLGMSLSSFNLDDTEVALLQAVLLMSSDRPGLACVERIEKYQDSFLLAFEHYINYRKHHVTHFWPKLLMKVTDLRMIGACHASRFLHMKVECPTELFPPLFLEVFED
How it was run: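 Stimulation of a TR-driven beta-lactamase reporter was quantified in GripTite HEK 293 cells. Compound series ran for 18 hrs; curves were normalized to T3 and DMSO controls and fitted to yield EC50.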

[5] = qHTS assay for small molecule antagonists of retinoid X receptor alpha signaling (AID 588546; active means well fitted inhibition curve with a large enough effect in the signal ratio, with a control signal flat, not every such curve was filed as active; the % refers to the signal ratio;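 further: cells stimulated with 9-cis-retinoic acid as agonist; on the % scale 0 is the no-effect control and ±100 the full control effect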); settings: HEK293T RXRa-UAS-bla, beta-lactamase ratio, antagonist mode; measured here: W530 green channel, cytotoxicity proxy
How it was run: (§1)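 Beta-lactamase reporter inhibition, read as CCF4 fluorescence ratio (ex 405, em 460/530 nm) after 2 h at RT. HEK293T UAS-bla cells, 2500/well, were stimulated with 9-cis-RA at 500 or 100 nM final alongside test compound for 18 h at 37 C.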

[6] = target: Retinoic acid receptor RXR-alpha (Homo sapiens) (UniProt P19793); test: as above; settings: HEK293T RXRa-UAS-bla, beta-lactamase ratio, antagonist mode
How it was run: as §1

[7] = target: Thyroid hormone receptor beta (Homo sapiens) (UniProt P10828); test: qHTS assay for small molecule antagonists of thyroid hormone receptor beta signaling (AID 588547; active means well fitted inhibition curve with a large enough effect in the signal ratio, with a control signal flat, not every such curve was filed as active; the % refers to the signal ratio;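 further: cells stimulated with 0.4 nM T3 agonist during compound exposure; series mostly up to about 77 µM; on the % scale 0 is the no-effect control and ±100 the full control effect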); settings: TR-UAS-bla HEK293, beta-lactamase ratio, antagonist mode, 18 h
How it was run: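 TR-UAS-bla GripTite HEK293 cells in 2% charcoal/dextran FBS medium were preincubated 4 h at 37 C, given compound (0.59 nM to 92 uM) plus 0.4 nM T3 (final) for 18 h, then CCF4 for 2 h at RT; Hill fit gave IC50.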

[8] = target: Voltage-gated inwardly rectifying potassium channel KCNH2 (Homo sapiens) (UniProt Q12809); test: qHTS Assay for Small Molecule Inhibitors of the Human hERG Channel Activity (AID 588834);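 further: top concentration of the series differs between compounds; on the % scale 0 is the no-effect control and ±100 the full control effect; lower thallium flux fluorescence means stronger hERG block; nearly all actives have a fitted effect of over 50% in size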
Sequence of Voltage-gated inwardly rectifying potassium channel KCNH2 (Homo sapiens) (Q12809 whole entry, looked up): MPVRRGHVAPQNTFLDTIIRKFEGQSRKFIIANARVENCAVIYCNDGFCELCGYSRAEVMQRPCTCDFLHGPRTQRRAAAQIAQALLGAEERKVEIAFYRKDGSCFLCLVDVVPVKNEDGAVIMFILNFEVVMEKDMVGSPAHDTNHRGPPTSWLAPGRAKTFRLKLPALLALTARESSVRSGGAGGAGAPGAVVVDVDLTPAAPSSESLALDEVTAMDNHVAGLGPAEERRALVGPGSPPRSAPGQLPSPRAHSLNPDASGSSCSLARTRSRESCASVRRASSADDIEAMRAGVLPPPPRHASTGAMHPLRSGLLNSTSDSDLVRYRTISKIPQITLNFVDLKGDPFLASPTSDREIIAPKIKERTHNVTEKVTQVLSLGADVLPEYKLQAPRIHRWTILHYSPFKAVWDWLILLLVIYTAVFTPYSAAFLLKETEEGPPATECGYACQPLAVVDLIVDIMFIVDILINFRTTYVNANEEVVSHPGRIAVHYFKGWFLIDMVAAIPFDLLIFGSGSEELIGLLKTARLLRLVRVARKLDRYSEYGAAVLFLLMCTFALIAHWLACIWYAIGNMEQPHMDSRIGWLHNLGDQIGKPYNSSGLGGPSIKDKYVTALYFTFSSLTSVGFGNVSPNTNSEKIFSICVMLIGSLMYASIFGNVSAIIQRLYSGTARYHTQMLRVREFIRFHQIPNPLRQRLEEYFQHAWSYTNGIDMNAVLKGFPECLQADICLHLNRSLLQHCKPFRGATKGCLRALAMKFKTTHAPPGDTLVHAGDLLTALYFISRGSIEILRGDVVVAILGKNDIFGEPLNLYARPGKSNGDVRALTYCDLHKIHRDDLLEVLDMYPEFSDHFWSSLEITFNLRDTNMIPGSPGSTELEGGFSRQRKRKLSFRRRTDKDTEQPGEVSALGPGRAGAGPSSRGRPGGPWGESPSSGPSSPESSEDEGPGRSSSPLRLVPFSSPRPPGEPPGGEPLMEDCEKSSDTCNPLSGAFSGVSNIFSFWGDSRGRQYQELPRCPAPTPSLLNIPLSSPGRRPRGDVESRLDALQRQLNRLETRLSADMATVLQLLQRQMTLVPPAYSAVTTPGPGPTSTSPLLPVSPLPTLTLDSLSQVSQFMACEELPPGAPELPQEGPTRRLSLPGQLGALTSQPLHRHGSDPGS
How it was run: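 hERG-BacMam U2OS, 2000 cells/well; 0.7X FluxOR loading 1 hr RT dark; cpd ~10 min 37 °C; stim buffer; FDSS fluorescence 2 min @ 1 s; AC50 Hill fit.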

[9] = qHTS assay for small molecule activators of the p53 signaling pathway (AID 651743; active means well fitted activation curve with a large enough effect in the signal ratio, not every such curve was filed as active; the % refers to the signal ratio; further: series mostly up to about 92 µM; % of control where 0% means no effect); settings: HCT-116 p53RE-bla, beta-lactamase FRET ratio, 16 h; activation: stronger effect = higher value
How it was run: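 Cell-based beta-lactamase reporter (p53 response elements, HCT-116 background). After a 5-hour preincubation, cells received compound for 16 hours at 37 C; substrate development ran 2 hours at room temperature.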

[10] = qHTS assay for small molecule activators of the nuclear factor-kappa B (NF-kB) signaling pathway (AID 651749; active means well fitted activation curve with a large enough effect in the signal ratio; the % refers to the signal ratio; further: series mostly up to about 77 µM; % of control where 0% means no effect); settings: NF-kB-bla ME-180 cells, beta-lactamase FRET ratio, 16 h; stronger effect = higher value
How it was run: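 Screening used 2,000 ME-180 reporter cells per well exposed to pinned compound (23 nL) or DMSO; after 16 hr at 37C, beta-lactamase expression under NF-kB control was assessed through FRET.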

[11] = qHTS assay for small molecule disruptors of the mitochondrial membrane potential - 1 hr assay (AID 651754; calls by dose curve; further: potency means the concentration at half of the fitted maximal effect; nearly all actives have a fitted effect of over 35% in size)
How it was run: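 HepG2 cells, attached overnight, were exposed to compound for 1 hr at 37C, then stained 30 min with a potentiometric dye. Ratio of red aggregate (590nm) to green monomer (535nm) fluorescence reports membrane potential; collapse shifts signal toward green.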

[12] = qHTS assay for small molecule disruptors of the mitochondrial membrane potential - 5 hr assay (AID 651755; calls by dose curve; further: potency means the concentration at half of the fitted maximal effect; nearly all actives have a fitted effect of over 40% in size)
How it was run: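 HepG2 cells, attached overnight at 37C, were exposed to compound or DMSO for 5 hr at 37C, 5% CO2. Mito-MPS dye was then added for 30 min, and fluorescence read at 490/535 nm (monomers) and 540/590 nm (aggregates).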

[13] = target: Tumor necrosis factor (Homo sapiens) (UniProt P01375); test: qHTS assay to identify small molecules that stimulate Tumor Necrosis Factor-alpha (TNF-alpha) secretion (AID 651757; active means well fitted curve in the direction sought with a large enough effect in the signal ratio; the % refers to the signal ratio; further: 0% is about no effect)
Sequence of Tumor necrosis factor (Homo sapiens) (P01375 whole entry, looked up): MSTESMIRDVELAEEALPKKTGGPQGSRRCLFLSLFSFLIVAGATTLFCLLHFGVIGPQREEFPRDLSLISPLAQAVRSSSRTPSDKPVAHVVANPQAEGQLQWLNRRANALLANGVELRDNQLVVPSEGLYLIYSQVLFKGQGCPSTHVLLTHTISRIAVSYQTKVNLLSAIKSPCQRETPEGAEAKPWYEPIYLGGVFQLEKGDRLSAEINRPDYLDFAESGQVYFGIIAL
How it was run: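 THP-1 cells (3000/well) exposed to compounds 17 hrs at 37 C. Secreted TNF-alpha detected by HTRF with cryptate- and XL665-labeled anti-TNF-alpha antibodies after 3 hr at room temperature.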

[14] = qHTS assay for environmental chemicals that activate the Aryl hydrocarbon Receptor (AhR) signaling pathway (AID 651777); settings: 1A2-DRE human hepatoma cells, luciferase, 24 h; activation: stronger effect = higher value; further: potency means the concentration at half of the fitted maximal effect; nearly all actives have a fitted effect of over 15% in size
How it was run: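 Reporter gene assay: hepatoma cells with DRE/CYP1A2-luciferase, 24 hr compound incubation at 37 C, 5% CO2, luminescence after One-Glo (30 min, RT).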

[15] = target: Peroxisome proliferator-activated receptor alpha (Homo sapiens) (UniProt Q07869); test: qHTS assay for small molecule agonists of the peroxisome proliferator-activated receptor alpha (PPARalpha) signaling pathway (AID 651778); settings: PathHunter PPARalpha complementation, chemiluminescence, 6 h; stronger effect = higher value; further: % of control where 0% means no effect
Sequence of Peroxisome proliferator-activated receptor alpha (Homo sapiens) (Q07869 whole entry, looked up): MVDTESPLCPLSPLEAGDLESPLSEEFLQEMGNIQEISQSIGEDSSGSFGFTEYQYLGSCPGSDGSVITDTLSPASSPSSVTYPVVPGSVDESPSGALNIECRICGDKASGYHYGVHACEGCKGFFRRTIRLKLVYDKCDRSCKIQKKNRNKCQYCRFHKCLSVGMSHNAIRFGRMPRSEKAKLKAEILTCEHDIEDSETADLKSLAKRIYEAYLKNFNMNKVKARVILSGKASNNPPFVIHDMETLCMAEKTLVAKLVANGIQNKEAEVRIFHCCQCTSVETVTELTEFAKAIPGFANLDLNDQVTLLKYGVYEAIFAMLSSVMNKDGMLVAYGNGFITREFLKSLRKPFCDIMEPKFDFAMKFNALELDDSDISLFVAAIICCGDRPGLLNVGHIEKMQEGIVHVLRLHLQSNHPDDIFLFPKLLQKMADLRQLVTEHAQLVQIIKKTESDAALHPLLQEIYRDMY
How it was run: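 Cells plated at 2,000/well and held overnight at 37 C, 5% CO2, then compound added by pin tool for 6 hr; after PathHunter detection reagent and 60 min at room temperature, chemiluminescence from enzyme complementation was read.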

[16] = target: Nuclear receptor ROR-gamma (Homo sapiens) (UniProt P51449); test: qHTS assay for small molecule antagonists of the retinoid-related orphan receptor gamma (ROR-gamma) signaling pathway (AID 651802);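 further: luciferase reporter luminescence driven by ROR response element; series mostly up to about 92 µM; on the % scale 0 is the no-effect control and ±100 the full control effect; nearly all actives have a fitted effect of over 60% in size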
Sequence of Nuclear receptor ROR-gamma (Homo sapiens) (P51449 whole entry, looked up): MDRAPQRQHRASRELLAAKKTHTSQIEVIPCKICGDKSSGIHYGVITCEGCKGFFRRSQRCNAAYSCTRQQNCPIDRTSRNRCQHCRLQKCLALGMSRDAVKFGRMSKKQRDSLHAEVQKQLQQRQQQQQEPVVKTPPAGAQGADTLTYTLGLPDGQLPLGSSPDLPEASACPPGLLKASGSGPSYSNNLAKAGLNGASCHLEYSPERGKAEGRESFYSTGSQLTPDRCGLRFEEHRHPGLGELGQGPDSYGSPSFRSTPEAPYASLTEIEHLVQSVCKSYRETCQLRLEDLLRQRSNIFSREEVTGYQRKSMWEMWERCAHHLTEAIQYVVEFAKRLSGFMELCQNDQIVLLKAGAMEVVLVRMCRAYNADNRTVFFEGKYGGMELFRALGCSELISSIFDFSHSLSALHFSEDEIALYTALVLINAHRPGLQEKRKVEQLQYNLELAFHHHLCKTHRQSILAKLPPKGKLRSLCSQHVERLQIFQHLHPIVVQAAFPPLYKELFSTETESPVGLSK
How it was run: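 CHO cells with TET-inducible ROR-gamma and RORE-luciferase reporter, dosed then doxycycline-induced. After 16 h at 37C, One-Glo luminescence read; decreased signal indicates antagonism.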

[17] = qHTS assay for small molecule antagonists of the retinoid-related orphan receptor gamma (ROR-gamma) signaling pathway - cell viability counter screen (AID 720652; active means well fitted curve in the direction sought with a large enough effect in the repeat runs; an effect the other way counts as inactive or inconclusive;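 further: series mostly up to about 92 µM; compound exposure lasted 16 hr before ATP read; on the % scale 0 is the no-effect control and ±100 the full control effect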)
How it was run: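 CHO cells carrying TET-inducible ROR and RORE-luciferase reporter, plated 5 hr, then dosed with compound plus doxycycline. After 16 hr at 37 C, viability read as intracellular ATP by CellTiter-Glo luminescence.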

[18] = qHTS assay for small molecule agonists of the antioxidant response element (ARE) signaling pathway measured by Nrf2-dependant transcriptional activity - cell viability counter screen (AID 720653; active means well fitted curve in the direction sought with a large enough effect in the repeat runs; an effect the other way counts as inactive or inconclusive; further: on the % scale 0 is the no-effect control and ±100 the full control effect); settings: ARE-bla HepG2 viability, CellTiter-Glo ATP luminescence, 16 h; stronger effect = lower value
How it was run: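 ARE-bla HepG2 cells (2,000/well) rested 5 hrs at 37C/5% CO2, then exposed to compounds in DMSO for 16 hrs. Viability was read in the same wells as intracellular ATP by luminescence, 30 min at room temperature after reagent addition.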

[19] = qHTS assay for cell viability of HEK293 cells (AID 743288); settings: ATP luminescence (CellTiter-Glo), 18 h, stronger effect = lower value; further: on the % scale 0 is the no-effect control and ±100 the full control effect; nearly all actives have a fitted effect of over 50% in size
How it was run: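 HEK293 parental, 2,000 cells/well; ≥5 h pre-incubation 37 C; pintool compound addition; 18 h, 37 C; CellTiter-Glo 30 min RT; luminescence read.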

[20] = qHTS assay for cell viability of the p53RE-bla HCT-116 cell line (AID 743292); further: on the % scale 0 is the no-effect control and ±100 the full control effect; nearly all actives have a fitted effect of over 55% in size
How it was run: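 ATP-based luminescence, 16 h compound exposure at 37 C, p53RE-bla HCT-116 cells at 4,000/well.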

[21] = target: Calcium and integrin-binding protein 1 (Homo sapiens) (UniProt Q99828); test: Primary qHTS for Identification of Calcium Integrin Binding Protein 1 (CIB1) Competitor (AID 1508620)
Sequence of Calcium and integrin-binding protein 1 (Homo sapiens) (Q99828 whole entry, looked up): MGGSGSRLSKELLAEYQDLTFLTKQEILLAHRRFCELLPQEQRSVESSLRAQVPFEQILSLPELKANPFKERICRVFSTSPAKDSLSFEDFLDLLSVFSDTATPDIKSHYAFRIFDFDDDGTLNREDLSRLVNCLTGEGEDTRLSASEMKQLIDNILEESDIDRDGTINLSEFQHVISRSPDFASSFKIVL
How it was run: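 Fluorescence polarization competition: CIB1-GST (1 uM final) preincubated with compound 15 min at room temperature, then FITC-labeled alphaIIb peptide (100 nM final) added for another 15 min. Polarization read at Ex 480/Em 540.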

O=C(Nc1ccccc1)Nc1ccccc1
inactive: outcome [1] | outcome [3] | outcome [4] | max response [6] -1.03% | activity change % (negative = inhibition) [7] -2.58% | Potency [8] | activation [9] -2.22% | activation [10] 0.321% | Potency [13] | max response [15] -3.47% | outcome [16] | outcome [17] | max response [18] -0.927% | max response [19] -16.1% | Potency [20] | Potency [21]
-7.85%: max response [5]
active: Potency [11] 10.6 µM | Potency [12] 13.3 µM | Potency [14] 12.6 µM
-6.23%: max response [2]
